An excerpt weighted towards active compounds, which were near 5.7% of everything screened.
MPTP block: blocks calcium-induced mitochondrial swelling; inhibition, % at 10 µM; AID 602449; actives 1.4% (n = 360,000); isolated mouse mitochondria, Ca2+ swelling absorbance, 30 min;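 active = inhibition of 50% or more, scaled per plate between neutral and stimulator controls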;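 also: 0% = DMSO wells given calcium and 100% = 1 mM EGTA wells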
FAS-TE inh: blocks the thioesterase domain of human fatty acid synthase. recombinant FAS-TE, OMFH fluorogenic substrate, fluorescence endpoint. AID 602261. P49327. inhibition, % at 15 µM. actives 0.67% (n = 360,000);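 active = compounds whose normalised, plate-corrected inhibition of enzyme fluorescence in the single-dose primary screen is 50% or more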;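 also: 0% = DMSO with enzyme and 100% = substrate without enzyme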
Target sequence (P49327 whole entry, looked up, the tested form may be a part): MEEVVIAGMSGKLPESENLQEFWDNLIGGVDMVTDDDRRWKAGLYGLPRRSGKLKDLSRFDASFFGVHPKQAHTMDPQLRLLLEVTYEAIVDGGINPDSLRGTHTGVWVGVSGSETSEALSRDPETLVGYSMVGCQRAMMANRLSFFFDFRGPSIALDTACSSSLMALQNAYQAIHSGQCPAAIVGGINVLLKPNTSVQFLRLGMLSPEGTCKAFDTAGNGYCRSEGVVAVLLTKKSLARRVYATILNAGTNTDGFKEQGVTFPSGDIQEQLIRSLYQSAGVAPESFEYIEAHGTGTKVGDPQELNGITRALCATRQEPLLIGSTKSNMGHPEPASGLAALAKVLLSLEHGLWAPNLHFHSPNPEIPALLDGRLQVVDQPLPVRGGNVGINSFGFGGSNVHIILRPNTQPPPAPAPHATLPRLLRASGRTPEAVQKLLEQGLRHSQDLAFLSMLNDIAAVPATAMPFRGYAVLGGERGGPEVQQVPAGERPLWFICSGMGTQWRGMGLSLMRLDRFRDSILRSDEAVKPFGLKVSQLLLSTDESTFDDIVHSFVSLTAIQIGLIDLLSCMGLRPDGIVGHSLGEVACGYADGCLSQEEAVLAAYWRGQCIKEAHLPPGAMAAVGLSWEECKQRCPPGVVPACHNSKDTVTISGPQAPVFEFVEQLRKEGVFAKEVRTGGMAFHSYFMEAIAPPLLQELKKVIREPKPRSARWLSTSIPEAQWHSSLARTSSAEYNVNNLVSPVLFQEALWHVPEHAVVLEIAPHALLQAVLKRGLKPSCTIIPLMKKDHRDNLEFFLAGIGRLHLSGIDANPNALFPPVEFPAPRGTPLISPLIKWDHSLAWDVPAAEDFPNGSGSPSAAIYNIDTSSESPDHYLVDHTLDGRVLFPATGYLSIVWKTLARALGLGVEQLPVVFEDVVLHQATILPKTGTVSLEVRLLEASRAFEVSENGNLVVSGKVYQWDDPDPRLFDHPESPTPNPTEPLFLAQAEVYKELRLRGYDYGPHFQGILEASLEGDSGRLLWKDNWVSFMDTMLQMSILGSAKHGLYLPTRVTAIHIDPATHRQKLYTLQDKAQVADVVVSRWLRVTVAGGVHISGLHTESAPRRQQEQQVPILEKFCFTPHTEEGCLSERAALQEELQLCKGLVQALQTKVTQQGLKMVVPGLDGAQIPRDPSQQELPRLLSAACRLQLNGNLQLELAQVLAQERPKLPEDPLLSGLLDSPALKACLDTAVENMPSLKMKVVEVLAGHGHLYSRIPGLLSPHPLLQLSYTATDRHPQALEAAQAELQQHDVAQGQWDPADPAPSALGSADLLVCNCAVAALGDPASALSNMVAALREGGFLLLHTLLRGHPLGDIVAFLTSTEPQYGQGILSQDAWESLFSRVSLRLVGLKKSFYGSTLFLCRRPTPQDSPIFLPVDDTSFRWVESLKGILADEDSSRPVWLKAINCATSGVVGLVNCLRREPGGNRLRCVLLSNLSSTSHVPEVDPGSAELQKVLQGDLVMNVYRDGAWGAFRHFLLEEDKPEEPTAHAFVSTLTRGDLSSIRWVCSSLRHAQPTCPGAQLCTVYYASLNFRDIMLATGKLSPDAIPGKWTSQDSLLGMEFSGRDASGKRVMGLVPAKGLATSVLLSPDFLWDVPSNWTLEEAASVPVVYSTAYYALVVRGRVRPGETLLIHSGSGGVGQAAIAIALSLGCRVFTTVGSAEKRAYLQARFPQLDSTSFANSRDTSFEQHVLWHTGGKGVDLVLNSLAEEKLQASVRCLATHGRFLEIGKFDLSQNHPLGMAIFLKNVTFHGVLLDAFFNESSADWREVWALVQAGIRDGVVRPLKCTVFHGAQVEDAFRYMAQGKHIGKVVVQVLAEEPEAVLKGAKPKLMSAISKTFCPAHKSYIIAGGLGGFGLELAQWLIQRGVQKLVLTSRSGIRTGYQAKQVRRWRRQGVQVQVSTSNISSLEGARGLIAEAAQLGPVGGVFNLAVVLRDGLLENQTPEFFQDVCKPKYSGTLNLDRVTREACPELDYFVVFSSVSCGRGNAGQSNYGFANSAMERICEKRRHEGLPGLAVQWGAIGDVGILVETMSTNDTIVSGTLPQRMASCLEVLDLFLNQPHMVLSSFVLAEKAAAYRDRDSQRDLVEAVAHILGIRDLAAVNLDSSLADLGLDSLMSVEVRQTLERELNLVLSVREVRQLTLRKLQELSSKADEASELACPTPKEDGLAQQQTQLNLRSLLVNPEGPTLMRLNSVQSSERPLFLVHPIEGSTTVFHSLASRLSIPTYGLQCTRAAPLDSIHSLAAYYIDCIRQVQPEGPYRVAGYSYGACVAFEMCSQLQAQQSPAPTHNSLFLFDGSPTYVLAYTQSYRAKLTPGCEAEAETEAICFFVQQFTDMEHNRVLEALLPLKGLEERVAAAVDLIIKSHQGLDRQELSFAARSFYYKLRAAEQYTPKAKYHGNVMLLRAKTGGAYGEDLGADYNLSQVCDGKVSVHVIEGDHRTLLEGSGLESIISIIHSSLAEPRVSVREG
Myeloid diff 2: compounds promoting myeloid differentiation. actives 1% (n = 360,000). ER-HoxA9 myeloid progenitors, lysozyme-GFP differentiation, flow cytometry. calls only at 10 µM;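 active = normalized GFP-positive differentiation at or above the plate's own cutoff, the solvent-only control mean plus 3 SD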;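 also: cells exposed to compound for four days before flow analysis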
rCAG RNA binder: binds r(CAG) RNA repeats; actives 1.3% (n = 370,000); inhibition, % at 3 µM; r(CAG) RNA repeat, TO-PRO-1 dye displacement fluorescence;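 active = inhibition above the plate cutoff, the mean of all test compounds on that plate plus 3 SD, cut at about 35% in these data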;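 also: 0% = DMSO alone and 100% = 100 µM mitoxantrone as full dye displacement; higher means more dye released from RNA so lower well fluorescence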
GRIN3A LBD mod: modulates the human NR3A ligand-binding domain. Tm shift relative to glycine control, % at 25 µM. actives 2.5% (n = 340,000). NR3A LBD differential scanning fluorimetry, Tm shift; 0% = protein alone, 100% = glycine-bound protein;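 active = melting temperature shift of at least 10% of the positive control shift, at one fixed dose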
The depositor's hits bear a star; i = inactive; u = inconclusive; x = no result given; + = active, no number; ! = not confirmed by another sample.

SMILES	MPTP block	FAS-TE inh	Myeloid diff 2	rCAG RNA binder	GRIN3A LBD mod
O=C(CSc1nnc(-c2ccc(Cl)cc2)n1C1CCCCC1)NN=Cc1c(O)ccc2ccccc12	x	x	x	14	x
Cc1ccc(Nc2nc(N/N=C/c3c[nH]c4ccccc34)nc(N3CCOCC3)n2)cc1	-3	34	i	20	29*
Cc1ccc(C)c(S(=O)(=O)N2CCC3(CC2)OCCN3S(=O)(=O)c2cccs2)c1	0	22	i	0	0
CC(=O)C1=C(C)N(Cc2ccc(F)cc2)C(=S)NC1c1ccccc1 (stereo not given)	x	x	x	2	x
CC(=O)N1CCOc2ccc(S(=O)(=O)NCCc3ccc(Cl)cc3)cc21	0	0	i	1	1
NC(=O)NC(=O)COC(=O)c1ccccc1Oc1ccccc1	3	-2	i	-4	11*
O=C(COc1cccnc1[N+](=O)[O-])N1N=C(c2ccc(Cl)cc2)CC1c1ccco1 (stereo not given)	0	19	+	0	-12
COC(=O)[C@]12C[C@H](CC(=O)NCCc3ccccc3OC)C(=O)N(Cc3ccc(Cl)cc3Cl)C1=C[C@H](C(C)C)O[C@@H]2C1CC1	x	x	x	9	x
Cc1cccc(Nc2cc(C)c3c(O)cccc3n2)c1C	16	-3	i	11	-6
CN(C)S(=O)(=O)c1cccc(NC(=O)c2sccc2-c2ccccc2)c1	-2	11	+	-2	5
COC(=O)c1cc(NC(=O)Cc2ccc(OC)c(OC)c2)cc(C(=O)OC)c1	-1	-2	i	4	-1
N#Cc1ccc(-c2ccccc2)nc1SCC(=O)c1cccc(Cl)c1	2	15	+	4	-7
CN(CC(=O)Nc1cccc(F)c1)C(=O)C1CCN(C(=O)c2ccc(Cl)cc2)CC1	0	-5	i	1	-1
O=C1NC(c2cccc(OCc3ccccc3)c2)Nc2ccccc21 (stereo not given)	0	2	x	5	13*
CNC(=O)C1CCN(S(=O)(=O)c2c(C)noc2/C=C/c2ccc(C)cc2)CC1	0	-2	i	1	79*
C=CCN1C(C(=O)OC)CN(Cc2cn(CCC3OCCO3)nn2)CCS1(=O)=O (stereo not given)	x	x	x	3	x
CCCN1C(=O)c2n[nH]c(C)c2C1c1ccc2c(c1)OCO2 (stereo not given)	x	x	x	0	x
CC1=C(C(=O)Nc2ccccc2)C2(CCCCC2)C(C#N)=C(SCC(N)=O)N1	-1	-2	i	-4	0
Cc1ccc(S(=O)(=O)N2CCCC(C(=O)Nc3c(C)n(C)n(-c4ccccc4)c3=O)C2)cc1 (stereo not given)	x	x	x	-1	x
CCCCOc1ccc(C(=O)NC2CCCCN(C(C)C)C2=O)cc1 (stereo not given)	x	x	x	-4	x
C#CCCN([C@H](C(=O)OC)C(C)C)S(=O)(=O)c1ccccc1Br	x	x	x	-1	x
CC[C@]1(c2ccc(C)cc2)C(=O)N(C(=O)OC(C)C)N1C(=O)OC(C)C	x	x	x	-2	x
CCN1CCN(Cc2ccc(NC(=O)c3cc(NC(=O)C(=O)c4c[nH]c5ccccc45)cc(OC)c3)cc2C(F)(F)F)CC1	-1	-12	u	15	-18
Cc1ccc2c(c1)C(=O)N1[C@H]3c4ccccc4OC[C@@H]3[C@H](c3ccccc3)[C@]1(C)C(=O)N2	0	71*	i	x	-2
O=C(c1ccc(COc2ccccc2Cl)o1)N1CCN(Cc2ccc3c(c2)OCO3)CC1	0	19	i	-6	15*!
SMILES	MPTP block	FAS-TE inh	Myeloid diff 2	rCAG RNA binder	GRIN3A LBD mod
CCOC(=O)C1=C(C)N=c2s/c(=C/c3ccc(OCC(=O)O)cc3)c(=O)n2C1c1ccc(OC)cc1OC (stereo not given)	1	12	i	20	-1
O=C(NC1CCN(Cc2ccccc2)CC1)c1cc(S(=O)(=O)Nc2ccc(F)cc2)ccc1Cl	-1	0	i	4	0
Cc1ccc(-c2nc(CN3CCN(C(=O)C4CCCO4)CC3)cs2)cc1 (stereo not given)	1	-4	u	-6	11*
O=[N+]([O-])c1cccn2cc(-c3ccc(Br)cc3)nc12	0	4	+	10	4
COc1ccc(/C=N/Nc2ncnc(Cl)c2N)cc1OC	7	0	i	2	-11
COc1ccccc1C(=O)N1CCC(Oc2cccnc2)CC1	x	x	x	0	x
Cc1ccc2c(CC(=O)Nc3cccc(S(=O)(=O)N4CCOCC4)c3)coc2c1	0	18	i	8	-6
Cc1nc(-c2ccccc2)sc1C(=O)Nc1ccc(S(N)(=O)=O)cc1	0	0	x	8	12*
CCCSc1cc(NCCOC(C)=O)c([N+](=O)[O-])c2nonc12	2	14	i	1	13*
O=C(O)c1ccccc1-c1ccccc1C(=O)Nc1ccccc1	-1	-10	i	-1	-11
COc1cccc(CNC(=O)Cn2c(-c3ccccc3)cc(C(C)=O)c2C)c1OC	x	x	x	2	x
COc1ccc(C2C(C(C)=O)=C(C)N=c3s/c(=C\c4cc(C)n(C)c4C)c(=O)n32)c(OC)c1 (stereo not given)	6	-120	+	-27	2
O=S(=O)(c1cccs1)N1CCN(c2ccc(O)cc2)CC1	1	-1	+	-2	0
O=C(O)c1ccc(COc2ccccc2/C=C2\NC(=O)N(Cc3ccc(F)cc3)C2=O)cc1	-1	1	i	9	0
COc1ccc(N/N=C(\C#N)C(=N)SCc2ccccc2)cc1	4	16	i	5	29*
CC(=O)OC[C@]12CC[C@H]3[C@@](C)(CC[C@H]4C(C)(C)CCC[C@]34C)[C@@H]1CC(C1=CC(=O)OC1O)O2 (stereo not given in full)	-3	42	i	18	x
O=[N+]([O-])c1ccccc1S(=O)(=O)N1CCN(S(=O)(=O)c2ccc3c(c2)OCCO3)CC1	0	53*	i	x	0
Cc1cc(N=Nc2ccc(C)c(N=Nc3cc(C)c(N)cc3N)c2)c(N)cc1N	4	0	i	29	10*
CSc1nc2ccccc2cc1/C=C(\C#N)c1ccc(Cl)c(Cl)c1	5	15	i	4	17*
CCSC1=N/C(=C\c2ccc(C)s2)C(=O)S1	2	-5	i	5	13*
OCC1COC(c2ccccc2)=N1 (stereo not given)	x	x	x	1	x
COc1ccc(CCN2C(=O)C(Oc3ccccc3C)C2c2ccc3c(c2)OCO3)cc1 (stereo not given)	1	30	i	-3	0
NS(=O)(=O)c1cccc(NC(=O)COC(=O)c2ccccc2C(=O)c2ccccc2)c1	0	-4	i	6	0
Cc1cc(Br)c2nc(-c3ccc(F)cc3)c(Cc3cccc(Cl)c3)n2c1	x	x	x	9	x
O=C(Nc1ccc(NC(=S)NC(=O)c2ccco2)cc1)c1ccccc1	4	4	i	2	15*
SMILES	MPTP block	FAS-TE inh	Myeloid diff 2	rCAG RNA binder	GRIN3A LBD mod
COc1ccc(C(=O)N/C(=C\c2cn(C)c3ccccc23)C(=O)OCC(C)C)cc1	2	-13	i	0	-14
O=C(NCCC(=O)N1CCNC1=O)OCc1ccccc1	-2	-10	i	1	14*
Nn1c(SCC(=O)Nc2ccc(OCc3ccccc3)cc2)nnc1-c1cc(-c2ccc(F)cc2)n[nH]1	x	x	x	7	x
COc1ccc(NC(=O)Nc2cc3oc4ccccc4c3cc2OC)cc1	7	14	i	14	13*
COc1ccc(Nc2c(-c3ccco3)nc3ccc(C)cn23)cc1	7	-2	+	-1	0
COc1ccc(NC(=O)CSc2cn[nH]n2)c(OC)c1	0	-8	i	-1	0
CCN(CC)S(=O)(=O)c1ccc(O)c(NC(=O)c2cc(-c3cc(OC)c(OC)c(OC)c3)nc3ccccc23)c1	5	-22	i	x	17*

From PubChem BioAssay
